# PubChem BioAssay (NCATS)
# Values joined by “and” are separate entries in the source; they are usually repeats but may differ in a detail not shown here. Equal values may be shown once. Inconclusive results are not listed. Entries that show only a call come without a potency. Active and inactive are the calls of the source. Unless noted, calls follow the shape of the dose curve; as a rule, active = well fitted curve in the direction sought with a large enough effect; inconclusive = small, poorly fitted or top-dose-only effect, or another doubt; inactive = no such curve, though single readings can be large; an effect the other way counts as inactive or inconclusive.
# Tests used:
# [1] = Validation screen for small molecules that induce genotoxicity in human embryonic kidney (HEK293T) cells expressing luciferase-tagged ELG1 (AID 493106)
# Procedure, shortened: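 In this validation screen, increased ELG1-luciferase signal flags compounds causing genetic stress. HEK293T reporter cells are treated 16 hr (37 °C, 5% CO2), developed with ONE-Glo for 30 min at room temperature, and imaged on a CCD-based reader.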
# [2] = molecular target: ATPase family AAA domain-containing protein 5 (Homo sapiens) (UniProt Q96QE3); test: Validation screen for small molecules that inhibit ELG1-dependent DNA repair in human embryonic kidney (HEK293T) cells expressing luciferase-tagged ELG1 (AID 493107);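 also: cells co-treated with the DNA-damaging agent 5-fluorouridine alongside compound; series mostly up to about 46 µM; inhibitors lower the ELG1-luciferase luminescence signal; nearly all actives have a fitted effect of over 70% in size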
# Chain of ATPase family AAA domain-containing protein 5 (Homo sapiens) (Q96QE3 whole entry, looked up, the tested form may be a part): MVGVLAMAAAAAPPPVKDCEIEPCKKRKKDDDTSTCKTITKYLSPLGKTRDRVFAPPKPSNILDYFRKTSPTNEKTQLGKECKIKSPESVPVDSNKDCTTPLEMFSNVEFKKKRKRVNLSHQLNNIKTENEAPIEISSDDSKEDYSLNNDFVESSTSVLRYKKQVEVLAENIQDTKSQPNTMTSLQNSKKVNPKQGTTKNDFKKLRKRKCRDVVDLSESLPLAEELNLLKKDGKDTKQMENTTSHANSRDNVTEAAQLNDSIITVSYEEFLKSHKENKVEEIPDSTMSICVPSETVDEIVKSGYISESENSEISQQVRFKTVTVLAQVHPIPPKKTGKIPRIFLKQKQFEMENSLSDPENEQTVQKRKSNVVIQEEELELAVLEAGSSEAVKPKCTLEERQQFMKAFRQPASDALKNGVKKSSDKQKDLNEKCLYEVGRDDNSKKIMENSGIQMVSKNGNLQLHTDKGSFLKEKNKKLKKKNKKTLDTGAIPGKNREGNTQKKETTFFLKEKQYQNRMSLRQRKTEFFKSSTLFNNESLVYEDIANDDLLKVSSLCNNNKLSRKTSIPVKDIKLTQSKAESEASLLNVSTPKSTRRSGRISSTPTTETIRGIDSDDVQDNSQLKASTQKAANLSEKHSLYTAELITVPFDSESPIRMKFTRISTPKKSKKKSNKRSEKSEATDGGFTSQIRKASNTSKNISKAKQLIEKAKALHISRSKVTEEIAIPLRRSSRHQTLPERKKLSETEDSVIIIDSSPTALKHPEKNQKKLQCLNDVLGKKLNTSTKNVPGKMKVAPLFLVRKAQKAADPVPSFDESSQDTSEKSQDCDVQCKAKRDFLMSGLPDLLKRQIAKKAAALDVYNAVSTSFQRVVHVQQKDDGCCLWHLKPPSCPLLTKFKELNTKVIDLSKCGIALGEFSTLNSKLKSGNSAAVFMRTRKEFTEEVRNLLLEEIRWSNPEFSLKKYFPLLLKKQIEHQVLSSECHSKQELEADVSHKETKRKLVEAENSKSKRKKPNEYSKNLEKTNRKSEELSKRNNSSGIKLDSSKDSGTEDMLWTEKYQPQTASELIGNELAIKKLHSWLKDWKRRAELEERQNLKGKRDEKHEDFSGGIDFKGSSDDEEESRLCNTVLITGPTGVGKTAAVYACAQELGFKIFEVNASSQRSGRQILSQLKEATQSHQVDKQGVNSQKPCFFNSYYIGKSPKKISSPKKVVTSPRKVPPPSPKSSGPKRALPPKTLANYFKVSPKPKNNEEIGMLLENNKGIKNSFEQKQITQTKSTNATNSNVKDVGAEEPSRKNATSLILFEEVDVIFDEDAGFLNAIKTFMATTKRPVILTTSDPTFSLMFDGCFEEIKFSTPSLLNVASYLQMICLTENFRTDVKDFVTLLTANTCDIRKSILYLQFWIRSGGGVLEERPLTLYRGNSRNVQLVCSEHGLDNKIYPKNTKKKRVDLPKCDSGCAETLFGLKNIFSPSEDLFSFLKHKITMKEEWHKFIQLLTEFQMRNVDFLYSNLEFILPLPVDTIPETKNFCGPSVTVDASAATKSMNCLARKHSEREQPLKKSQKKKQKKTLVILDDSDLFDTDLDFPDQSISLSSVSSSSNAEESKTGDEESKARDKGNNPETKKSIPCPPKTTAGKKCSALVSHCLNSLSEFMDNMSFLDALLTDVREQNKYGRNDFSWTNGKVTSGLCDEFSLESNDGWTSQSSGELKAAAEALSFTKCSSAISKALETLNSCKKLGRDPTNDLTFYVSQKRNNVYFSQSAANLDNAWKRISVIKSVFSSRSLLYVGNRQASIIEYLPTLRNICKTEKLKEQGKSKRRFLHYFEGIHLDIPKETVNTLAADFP
# Procedure, shortened: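 Compounds reducing 5-fluorouridine-driven ELG1-luciferase signal in HEK293T cells were scored; exposure lasted 16 hr at 37 °C with luminescence detected via ONE-Glo.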
# [3] = molecular target: Thyrotropin-releasing hormone receptor (Homo sapiens) (UniProt P34981); test: qHTS for Small Molecule Agonists and Allosteric Enhancers of Human TRH Receptor: Validation Screen for Agonists (AID 493127;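 active = calcium activation more than 3 SD above the typical response in the agonist read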;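 also: intracellular calcium rise by fluo-8 fluorescence before TRH EC20 addition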); settings: TRH receptor agonist cell assay; at 2 µM; stronger effect = higher value
# Chain of Thyrotropin-releasing hormone receptor (Homo sapiens) (P34981 whole entry, looked up): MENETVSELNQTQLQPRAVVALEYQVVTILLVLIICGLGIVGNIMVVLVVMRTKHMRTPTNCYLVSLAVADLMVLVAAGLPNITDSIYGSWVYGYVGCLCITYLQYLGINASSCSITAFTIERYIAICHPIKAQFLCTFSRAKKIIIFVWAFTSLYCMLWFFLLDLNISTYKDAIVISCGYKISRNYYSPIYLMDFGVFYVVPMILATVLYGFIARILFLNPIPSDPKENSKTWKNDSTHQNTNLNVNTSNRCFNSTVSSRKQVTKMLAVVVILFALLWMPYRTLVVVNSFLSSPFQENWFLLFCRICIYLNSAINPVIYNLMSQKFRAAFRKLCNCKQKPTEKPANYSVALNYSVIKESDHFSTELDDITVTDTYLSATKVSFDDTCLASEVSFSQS
# Procedure, shortened: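 Kinetic fluorescence assay of agonist-induced calcium release: overnight-plated TRHR cells, room-temperature fluo-8 loading, baseline then compound addition with per-second reads.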
# [4] = Nrf2 qHTS screen for inhibitors: Validation (AID 493153; active = well fitted inhibition curve with a large enough effect in the main read-out, with a control signal flat, not every such curve was filed as active); settings: Potency: luciferase luminescence; viability change: measured here: cytotoxicity max response
# Procedure, shortened: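 In this counterscreened reporter format, each well gives two signals: CellTiter-Fluor fluorescence for cytotoxicity and ARE-luciferase luminescence for Nrf2 function. A549 ARE_Fluc cells in 5% FBS OPTI-MEM were exposed to compound titrations for 18-24 h.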
# [5] = qHTS for Inhibitors of Cell Surface uPA Generation: Validation Assay (AID 493164);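 also: RAW 264.7 macrophage cells exposed to compound for 18 h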
# Procedure, shortened: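 Compounds are titrated over seven points (2.45 nM–38.3 uM final) onto pre-plated RAW 264.7 cells and incubated for 18 h. Retained intracellular ATP, measured with ATP-Lite, indicates blocked lethal factor entry.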
# [6] = molecular target: Galactokinase (Homo sapiens) (UniProt P51570); test: qHTS Validation Assay for Inhibitors of Human Galactokinase (GALK) (AID 493189)
# Procedure, shortened: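 5 nM GALK / 100 uM galactose / 35 uM ATP, 20 mM HEPES pH8.0, 5 mM MgCl2, 60 mM NaCl, 1 mM DTT, 0.01% BSA (final). RT 1 h; Kinase-Glo Plus luminescence.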
# [7] = Validation screen for small molecules that induce DNA re-replication in SW480 colon adenocarcinoma cells (AID 504364)
# Procedure, shortened: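 Hoechst-stained SW480 nuclei, imaged at 405 nm excitation after 48 hr compound exposure, were counted for elevated DNA content as the re-replication signal.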
# [8] = molecular target: Peptidyl-prolyl cis-trans isomerase NIMA-interacting 1 (Homo sapiens) (UniProt Q13526); test: qHTS Validation Assay to Find Inhibitors of Pin1 (AID 504536; active = well fitted inhibition curve with a large enough effect in the polarisation, with a control signal flat, not every such curve was filed as active; the % refers to the polarisation)
# Chain of Peptidyl-prolyl cis-trans isomerase NIMA-interacting 1 (Homo sapiens) (Q13526 whole entry, looked up): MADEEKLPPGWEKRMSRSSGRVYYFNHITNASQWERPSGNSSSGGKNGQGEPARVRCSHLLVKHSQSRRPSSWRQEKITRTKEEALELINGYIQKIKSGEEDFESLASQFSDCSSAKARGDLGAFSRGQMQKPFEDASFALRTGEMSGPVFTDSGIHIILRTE
# Procedure, shortened: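 Fluorescence polarization competition: compounds (titration) displace HiFluor-488-labeled Pin1-1b peptide from Pin1 (0.3 uM final) in pH 7.5 HEPES buffer with DTT, 10 min at room temperature; %Activity normalized to no-enzyme wells, curves fitted.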
# [9] = molecular target: Phosphoglycerate kinase, glycosomal (Trypanosoma brucei brucei) (UniProt P07378); test: qHTS Validation Assay to Find Inhibitors of Phosphoglycerate Kinase (AID 504547)
# Chain of Phosphoglycerate kinase, glycosomal (Trypanosoma brucei brucei) (P07378 whole entry, looked up): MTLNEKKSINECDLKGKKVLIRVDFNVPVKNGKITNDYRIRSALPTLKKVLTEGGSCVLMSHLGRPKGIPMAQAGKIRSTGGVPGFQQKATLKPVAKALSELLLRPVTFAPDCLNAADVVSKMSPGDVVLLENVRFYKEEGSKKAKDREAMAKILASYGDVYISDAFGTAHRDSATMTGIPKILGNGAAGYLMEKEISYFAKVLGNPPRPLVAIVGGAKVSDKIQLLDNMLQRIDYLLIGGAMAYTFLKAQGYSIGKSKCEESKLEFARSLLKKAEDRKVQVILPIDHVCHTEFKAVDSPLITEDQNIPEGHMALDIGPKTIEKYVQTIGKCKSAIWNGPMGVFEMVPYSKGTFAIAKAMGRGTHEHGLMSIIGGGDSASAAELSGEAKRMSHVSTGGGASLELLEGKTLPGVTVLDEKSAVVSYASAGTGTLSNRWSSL
# Procedure, shortened: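 In TEA buffer (100mM, pH 7.6) containing 5mM MgCl2 and 0.01% Tween-20, the GAPDH-coupled PGK reaction proceeded for 60 minutes at room temperature before a single luminescence reading using Kinase-Glo Plus.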
# [10] = molecular target: phosphoglycerate mutase (Leishmania major) (UniProt Q4Q090); test: qHTS Validation Assay to Find Inhibitors of Phosphoglycerate Mutase (AID 504548);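 also: end-point luminescence from Kinase-GloPlus after the PGAM reaction; series mostly up to about 58 µM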
# Procedure, shortened: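 L. major PGAM (1.25nM final) was added to substrate buffer and pinned compound, incubated 45 minutes at room temperature, then Kinase-GloPlus added; luminescence read after 10 minutes. Buffer: 100 mM TEA pH 7.6, 5 mM MgCl2, 0.01% Tween-20.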
# [11] = molecular target: Ubiquitin carboxyl-terminal hydrolase 1 (Homo sapiens) (UniProt O94782); test: Inhibitors of USP1/UAF1: Pilot qHTS (AID 504865);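 also: rhodamine fluorescence freed from ubiquitin-rhodamine substrate followed over time; top concentration of the series differs between compounds; nearly all actives have a fitted effect of over 35% in size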
# Chain of Ubiquitin carboxyl-terminal hydrolase 1 (Homo sapiens) (O94782 whole entry, looked up): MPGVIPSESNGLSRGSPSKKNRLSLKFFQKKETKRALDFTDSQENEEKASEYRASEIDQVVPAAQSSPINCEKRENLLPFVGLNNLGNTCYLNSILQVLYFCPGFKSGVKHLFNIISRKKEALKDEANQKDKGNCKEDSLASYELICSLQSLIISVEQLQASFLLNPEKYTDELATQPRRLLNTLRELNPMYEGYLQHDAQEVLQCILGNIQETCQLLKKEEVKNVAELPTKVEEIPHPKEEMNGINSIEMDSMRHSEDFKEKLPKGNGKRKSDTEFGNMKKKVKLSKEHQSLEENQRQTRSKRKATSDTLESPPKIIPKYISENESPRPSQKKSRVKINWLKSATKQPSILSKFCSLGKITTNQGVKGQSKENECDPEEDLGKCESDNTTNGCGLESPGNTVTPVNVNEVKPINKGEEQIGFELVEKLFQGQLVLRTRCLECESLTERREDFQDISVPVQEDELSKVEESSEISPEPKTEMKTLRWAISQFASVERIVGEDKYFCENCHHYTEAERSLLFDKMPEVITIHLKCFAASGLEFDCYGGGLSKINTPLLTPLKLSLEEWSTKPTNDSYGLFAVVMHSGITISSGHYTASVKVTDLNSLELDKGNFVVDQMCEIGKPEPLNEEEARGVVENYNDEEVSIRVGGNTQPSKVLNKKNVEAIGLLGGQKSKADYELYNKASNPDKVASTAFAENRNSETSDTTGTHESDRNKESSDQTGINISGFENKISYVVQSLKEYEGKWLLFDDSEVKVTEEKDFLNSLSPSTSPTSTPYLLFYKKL
# Procedure, shortened: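 In 50mM HEPES pH 7.8 containing 0.5mM EDTA, 1mM TCEP, 0.1 mg/ml BSA and 0.01% Tween-20, 1nM USP1/UAF1 is exposed to compound for 15 min, then Ub-Rho (150nM final) is added and fluorescence is read over time.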
# [12] = qHTS for Inhibitors of ATXN expression: Validation of Cytotoxic Assay (AID 588349)
# Procedure, shortened: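 Toxicity of test compounds toward HEK293 cells is scored from cellular ATP content measured by CellTiter Glo. Cells receive titrated doses and incubate 72 hr at 37 degrees C beforehand.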
# [13] = qHTS for Inhibitors of ATXN expression: Validation (AID 588378); also: series mostly up to about 57 µM; nearly all actives have a fitted effect of over 75% in size
# Procedure, shortened: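 Compounds were pinned onto attached HEK293 cells carrying an ATXN2-firefly luciferase construct and incubated 24 hrs at 37 degrees C. Each well then received a fluorescent viability reagent followed by luciferase substrate for end-point luminescence.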
# [14] = molecular target: ATP-dependent 6-phosphofructokinase (Trypanosoma brucei brucei) (UniProt O15648); test: qHTS Assay to Find Inhibitors of T. brucei phosphofructokinase: hit validation (AID 492961);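 also: luminescence reports ADP formed as PFK phosphorylates fructose-6-phosphate with ATP; series mostly up to about 51 µM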
# Procedure, shortened: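 Reaction: 0.1 M triethanolamine pH 8.0, 5 mM MgCl2, F6P 0.5 mM, ATP 0.1 mM, PFK 1.25 nM, 45 min RT. Read-out: ADP-Glo luminescence. Analysis: concentration-response fits, classed by r2 and efficacy.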
# [15] = molecular target: Estrogen receptor (Homo sapiens) (UniProt P03372); test: qHTS assay for small molecule antagonists of estrogen receptor alpha signaling (AID 588513; active = well fitted curve in the direction sought with a large enough effect in the signal ratio, with a control signal flat, not every such curve was filed as active; the % refers to the signal ratio)
# Chain of Estrogen receptor (Homo sapiens) (P03372 whole entry, looked up): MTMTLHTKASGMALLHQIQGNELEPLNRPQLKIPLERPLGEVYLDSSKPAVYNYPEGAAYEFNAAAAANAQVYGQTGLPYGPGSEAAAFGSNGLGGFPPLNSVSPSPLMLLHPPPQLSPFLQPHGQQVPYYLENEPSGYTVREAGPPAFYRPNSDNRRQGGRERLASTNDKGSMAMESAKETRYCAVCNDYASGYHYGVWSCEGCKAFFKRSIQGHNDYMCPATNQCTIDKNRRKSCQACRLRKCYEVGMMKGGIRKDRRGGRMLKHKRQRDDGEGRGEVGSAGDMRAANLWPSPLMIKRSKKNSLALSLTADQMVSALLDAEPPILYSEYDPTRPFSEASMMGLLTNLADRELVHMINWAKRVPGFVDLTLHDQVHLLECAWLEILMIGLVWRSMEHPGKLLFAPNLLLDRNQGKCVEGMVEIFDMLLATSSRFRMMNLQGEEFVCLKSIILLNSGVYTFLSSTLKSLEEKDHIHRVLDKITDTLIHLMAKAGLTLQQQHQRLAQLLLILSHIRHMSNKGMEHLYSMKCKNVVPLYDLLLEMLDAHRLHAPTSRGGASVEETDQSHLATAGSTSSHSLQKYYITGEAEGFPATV
# Procedure, shortened: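 Fluorescence from CCF4 substrate after 2 h at room temperature gave reporter activity; cells had been exposed to compound and 0.5nM 17-beta-estradiol for 18 h at 37 C. Hill-equation fitting yielded IC50 and maximal response.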
# [16] = molecular target: Estrogen receptor (Homo sapiens) (UniProt P03372); test: qHTS assay for small molecule agonists of estrogen receptor alpha signaling (AID 588514; calls by dose curve; also: nearly all actives have a fitted effect of over 70% in size)
# Procedure, shortened: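 Fluorescence from CCF4 cleavage reports ER-alpha-driven beta-lactamase expression in HEK 293 cells treated 18 hrs at 37 C. Data normalized to 17-beta-estradiol (20 nM) and DMSO, fitted to Hill equation.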
# [17] = molecular target: Glucocorticoid receptor (Homo sapiens) (UniProt P04150); test: qHTS assay for small molecule agonists of glucocorticoid receptor signaling (AID 588532; active = well fitted curve in the direction sought with a large enough effect in the signal ratio, with a control signal flat; the % refers to the signal ratio); settings: HeLa MMTV-bla, beta-lactamase ratio, agonist, 18 h; activation: stronger effect = higher value, percent of dexamethasone control, DMSO zero
# Chain of Glucocorticoid receptor (Homo sapiens) (P04150 whole entry, looked up): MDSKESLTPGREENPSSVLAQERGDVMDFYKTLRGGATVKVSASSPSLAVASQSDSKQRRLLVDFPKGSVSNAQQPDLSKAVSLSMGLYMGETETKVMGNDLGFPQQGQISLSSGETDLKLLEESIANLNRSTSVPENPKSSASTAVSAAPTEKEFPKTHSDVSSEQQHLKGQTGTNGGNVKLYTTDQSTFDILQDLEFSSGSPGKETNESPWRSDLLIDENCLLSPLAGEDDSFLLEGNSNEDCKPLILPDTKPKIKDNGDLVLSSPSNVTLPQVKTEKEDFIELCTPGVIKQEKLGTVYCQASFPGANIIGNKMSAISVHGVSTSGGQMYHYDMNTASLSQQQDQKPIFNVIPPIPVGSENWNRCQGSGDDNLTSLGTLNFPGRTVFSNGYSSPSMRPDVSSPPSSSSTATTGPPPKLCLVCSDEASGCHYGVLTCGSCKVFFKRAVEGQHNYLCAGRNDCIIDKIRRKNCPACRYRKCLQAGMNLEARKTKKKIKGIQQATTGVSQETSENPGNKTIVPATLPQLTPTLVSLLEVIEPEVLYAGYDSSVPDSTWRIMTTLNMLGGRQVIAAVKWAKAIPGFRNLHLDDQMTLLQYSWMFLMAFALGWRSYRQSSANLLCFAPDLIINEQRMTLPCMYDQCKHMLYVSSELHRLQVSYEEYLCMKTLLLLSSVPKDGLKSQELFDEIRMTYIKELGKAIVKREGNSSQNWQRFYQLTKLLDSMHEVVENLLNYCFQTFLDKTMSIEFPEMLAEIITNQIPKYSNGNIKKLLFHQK
# Procedure, shortened: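 Stimulation of a glucocorticoid response element-driven beta-lactamase gene was measured in HeLa cells. Responses were scaled between DMSO basal and 0.1 uM dexamethasone, then fitted for half-maximal stimulation.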
# [18] = molecular target: Bile acid receptor (Homo sapiens) (UniProt Q96RI1); test: qHTS assay for small molecule antagonists of farnesoid X receptor signaling (AID 588526; calls by dose curve)
# Procedure, shortened: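 Concentration-response titrations were fitted to the Hill equation for half-maximal inhibition and maximal response, with data normalised to 50 uM chenodeoxycholic acid and DMSO control wells. Cells: FXR-UAS-bla HEK293T, dialyzed FBS.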
SMILES,Potency [1],Potency [2],activation [3],Potency [4],viability change [4],outcome [5],outcome [6],outcome [7],outcome [8],outcome [9],outcome [10],Potency [11],Potency [12],Potency [13],outcome [14],outcome [15],Potency [16],activation [17],outcome [18]
Cc1nnc(SCC2=C(C(=O)O)N3C(=O)[C@@H](NC(=O)Cn4cnnn4)[C@H]3SC2)s1,inactive,inactive,1.12% (inactive),inactive,-1.79%,inactive,inactive,inactive,inactive,inactive,inactive,inactive,inactive,inactive,–,–,–,–,–
CCN(CC)CC(=O)Nc1c(C)cccc1C,inactive,inactive,1.5% (inactive),inactive,-7.11%,inactive,inactive,inactive,inactive,inactive,inactive,–,inactive,inactive,–,–,–,–,–
Nc1ncn([C@@H]2O[C@H](CO)[C@@H](O)[C@H]2O)c(=O)n1,–,–,1.31% (inactive),–,–,inactive,inactive,–,inactive,inactive,inactive,inactive,–,–,inactive,inactive,inactive,-7.09% (inactive) and -13.7% (inactive),–
N[C@@H](COP(=O)(O)O)C(=O)O,inactive,inactive,1% (inactive),inactive,6.46%,inactive,inactive,inactive,inactive,inactive,inactive,inactive,inactive,inactive,–,–,–,–,–
CCN(Cc1ccncc1)C(=O)C(CO)c1ccccc1 (configuration not stated),inactive,inactive,0.375% (inactive),inactive,-1.19%,inactive,inactive,inactive,inactive,inactive,inactive,inactive,inactive,inactive,–,–,–,–,–
COc1ccc(CCN(C)CCCC(C#N)(c2cc(OC)c(OC)c(OC)c2)C(C)C)cc1OC (configuration not stated),inactive,inactive,3% (inactive),inactive,-13.6%,inactive,inactive,inactive,inactive,inactive,inactive,inactive,–,–,–,–,–,–,–
c1ccc2c(c1)CCCC2C1=NCCN1 (configuration not stated),inactive,inactive,1.25% (inactive),inactive,-0.882%,inactive,inactive,inactive,inactive,inactive,inactive,inactive,inactive,inactive,–,–,–,–,–
CCn1cc(C(=O)O)c(=O)c2cc3c(cc21)OCO3,inactive,inactive,-0.375% (inactive),inactive,-3.79%,inactive,inactive,inactive,inactive,inactive,inactive,inactive,inactive,inactive,–,–,–,–,–
Nc1c2c(nc3ccccc13)CCCC2O (configuration not stated),inactive,inactive,1.62% (inactive),inactive,6.52%,inactive,inactive,inactive,inactive,–,inactive,inactive,inactive,inactive,–,–,–,–,–
CCCCNC(=O)NS(=O)(=O)c1ccc(C)cc1,inactive,inactive,1.25% (inactive),inactive,-5.96%,inactive,inactive,inactive,inactive,inactive,inactive,inactive,inactive,inactive,–,–,–,-10.2% (inactive),inactive
Cc1scc2c1N(C(=O)CN1CCN(C)CC1)c1ccccc1NC2=O,inactive,inactive,0.5% (inactive),inactive,3.95%,inactive,inactive,inactive,inactive,inactive,inactive,inactive,inactive,inactive,–,–,–,–,–
Cc1ccc(S(=O)(=O)NC(=O)NN2CCCCCC2)cc1,inactive,inactive,0.188% (inactive),inactive,-3.67%,inactive,inactive,inactive,inactive,inactive,inactive,–,inactive,inactive,–,inactive,inactive,-1.16% (inactive),–
CCN(CC)CCNC(=O)c1ccc(NC(C)=O)cc1,inactive,inactive,0.312% (inactive),inactive,16.6%,inactive,inactive,inactive,inactive,inactive,inactive,inactive,inactive,inactive,–,–,–,–,–
CN/C(=C\[N+](=O)[O-])NCCSCc1ccc(CN(C)C)o1,inactive,inactive,0.938% (inactive),inactive,4.46%,inactive,inactive,inactive,inactive,inactive,inactive,inactive,inactive,inactive,–,–,–,–,–
CNCCC(Oc1ccccc1OC)c1ccccc1 (configuration not stated),inactive,inactive,2.38% (inactive),inactive,4.36%,inactive,inactive,inactive,inactive,inactive,inactive,inactive,inactive,–,–,–,–,–,–
CCc1c(C)[nH]c2c1C(=O)C(CN1CCOCC1)CC2 (configuration not stated),inactive,inactive,0.75% (inactive),inactive,1.73%,inactive,inactive,inactive,inactive,inactive,inactive,inactive,inactive,inactive,–,–,–,–,–
FC(F)(F)c1ccccc1-n1ccnc1,inactive,inactive,-2.62% (inactive),inactive,12.3%,inactive,inactive,inactive,inactive,inactive,inactive,inactive,–,inactive,–,–,–,–,–
CCN1CCC[C@H]1CNC(=O)c1c(O)c(Cl)cc(Cl)c1OC,inactive,inactive,0.938% (inactive),inactive,-0.523%,inactive,inactive,inactive,inactive,inactive,inactive,inactive,inactive,inactive,–,–,–,–,–
